Most compounds without a hit are left out; they make up all but 27% or so of the library.
CYP2C9 inhib – inhibitors of human CYP2C9; P11712; CYP2C9 Supersomes, luciferin-H conversion, luminescence; inhibition, % at 5 µM; actives 20% (n = 96,000); AID 777;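 active means blocking of liver enzyme CYP2C9 beyond about 50% at 5 µM, limit read from the data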
Target sequence (P11712 whole entry, looked up): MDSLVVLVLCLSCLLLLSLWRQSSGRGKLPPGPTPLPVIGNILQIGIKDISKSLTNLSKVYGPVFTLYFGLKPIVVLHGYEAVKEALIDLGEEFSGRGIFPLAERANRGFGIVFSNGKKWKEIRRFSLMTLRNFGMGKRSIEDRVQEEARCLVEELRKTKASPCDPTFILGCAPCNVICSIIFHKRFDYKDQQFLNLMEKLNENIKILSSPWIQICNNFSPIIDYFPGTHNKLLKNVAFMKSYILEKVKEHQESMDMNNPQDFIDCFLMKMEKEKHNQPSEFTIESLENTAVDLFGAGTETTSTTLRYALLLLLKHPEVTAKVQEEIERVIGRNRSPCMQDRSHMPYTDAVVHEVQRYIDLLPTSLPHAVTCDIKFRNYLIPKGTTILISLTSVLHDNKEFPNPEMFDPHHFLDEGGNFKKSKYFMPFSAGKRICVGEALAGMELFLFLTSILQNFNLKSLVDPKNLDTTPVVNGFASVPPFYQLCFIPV
CYP2C19 activ – cytochrome P450 2C19 (human) activation | P33261 | activation factor at 5 µM | recombinant CYP2C19, luciferin-H EGE luminescence; stronger effect = higher value; 0 = fully inhibited enzyme, 1 = untreated enzyme | AID 1025 | 96,000 tested, under 10 active;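 active means activation factor of at least 2 at 5 µM in the primary screen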
Cav3 T inh – human Cav3.2 channel inhibition, primary screen | O95180 | Cav3.2-expressing cells, Fluo-4 calcium fluorescence FDSS; stronger effect = lower value | B-score at 10 µM | actives 4% (n = 100,000) | AID 449739;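 active means single-dose well whose peak fluorescence ratio is a statistical outlier from its plate by either plate-standardised score or position-corrected B-score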
CYP2C19 inh – inhibitors of human CYP2C19 | P33261 | CYP2C19 Supersomes, luciferin-H EGE luminescence, 30 min | inhibition, % at 5 µM | actives 21% (n = 96,000) | AID 778;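 active means CYP2C19 inhibition above a set limit at 5 µM in the primary screen, cut at about 50% in these data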
CYP2C9 activ – CYP2C9 (human) activation. P11712. recombinant CYP2C9, luciferin-H conversion, luminescence; stronger effect = higher value; factor 1 = untreated enzyme, 0 = blocked. activation factor at 5 µM. actives 1.4% (n = 96,000). AID 1024;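 active means activation factor of 2 or more for CYP2C9 at a 5 µM dose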
Numbers stand for hits; n = inactive; x = no result shown.

SMILES	CYP2C9 inhib	CYP2C19 activ	Cav3 T inh	CYP2C19 inh	CYP2C9 activ
COc1cccc(OCCn2c(C)c(/C=N/n3cnnc3)c3ccccc32)c1	n	n	n	56	n
COC(=O)c1cc(-c2ccc(Br)cc2)on1	n	n	x	n	n
O=S(=O)(Nc1ccc(-c2nc3cccnc3s2)cc1)c1cccs1	83	n	n	n	n
CCC(C)C(NC(=O)OCc1ccccc1)C(=O)OCN1C(=O)c2ccccc2C1=O (stereo unspecified)	n	n	-5.1	n	n
O=C(Nc1ccc2c(c1)CCC2)C1CCCN(c2ncccn2)C1 (stereo unspecified)	n	n	n	n	n
O=C(C1CCN(S(=O)(=O)c2cccc3cccnc23)CC1)N1CCN(c2ccccn2)CC1	n	n	x	n	n
O=C(O)c1cnc(-c2ccccc2)nc1Sc1cccc(Cl)c1	n	n	-6.3	n	n
CCOC(=O)N1CCC(Nc2cc(C)nc3c(-c4ccccc4OC)c(C)nn23)CC1	79	n	x	84	n
COc1cc(OC)c(OC)cc1/C=N/N(C)c1ccccc1	70	n	n	n	n
c1ccc(-c2nnc(N3CCN(c4ccccn4)CC3)c3ccccc23)cc1	n	n	-5.6	67.5	n
COc1ccc(NC(=O)N2CCC(c3ccccc3)C2)c(OC)c1 (stereo unspecified)	n	n	n	85	2.1
Cc1cc(-c2ccccc2)[nH]c(=O)c1S(=O)(=O)c1ccccc1	n	n	n	n	n
CC(C)CC(C(=O)NC(=O)NCc1ccccc1)N1C(=O)c2ccccc2C1=O (stereo unspecified)	n	n	n	n	n
Cn1c(Cl)cnc1C1CC(=O)c2cc(Cl)ccc2O1 (stereo unspecified)	n	n	n	81.4	n
Cc1ccccc1N1CCN(C(=O)CCN2C(=O)c3ccccc3C2=O)CC1	n	n	n	n	n
COc1ccc(N=C2SC(C(N)=O)CC(=O)N2CCc2ccc(OC)c(OC)c2)cc1 (stereo unspecified)	n	n	n	64	n
CC1=NN(c2ccccc2)C(=O)C1C(=O)c1ccc(Cl)cc1 (stereo unspecified)	93	n	x	n	n
CCOC(=O)C1CCN(c2c(N(C)Cc3ccco3)c(=O)c2=O)CC1	n	n	n	n	n
CCOC(=O)Cn1c(=O)sc2ccccc21	n	n	n	n	n
CCOC(=O)c1ccc2ncc(C(=O)OCC)c(NCCCN3CCOCC3)c2c1	87.5	n	n	82.7	n
O=C(Nc1ccc(SC(F)F)cc1)c1cccc2nc3ccccc3nc12	n	n	n	n	n
Cc1cc(C)n(S(=O)(=O)c2cc(Cl)ccc2Cl)n1	n	n	n	58.8	n
O=C1N=C(N2CCCCC2)SC1=C1CCCC1	n	n	n	n	n
COc1ccc(/C(O)=C2/C(=O)C(=O)N(CCN3CCOCC3)C2c2ccccn2)cc1 (stereo unspecified)	n	n	n	n	n
CCN1CCc2c(C#N)c(NCc3ccccc3)nc(N(CC)CC)c2C1	n	n	-4.2	n	n
SMILES	CYP2C9 inhib	CYP2C19 activ	Cav3 T inh	CYP2C19 inh	CYP2C9 activ
Cc1ccc(C(=O)CCNc2cccc(Br)c2)o1	n	n	n	62	n
NC(=O)CSc1nnc(-c2ccc(O)cc2)n1Cc1ccco1	x	x	n	x	x
CC(c1ccccc1)N1CC(C(=O)NC2CCCC2)CC1=O (stereo unspecified)	n	n	n	n	n
COc1ccc(-c2csc(NC(=O)C3COc4ccccc4O3)n2)cc1OC (stereo unspecified)	x	x	n	x	x
O=C(Nc1ccc(N2CCOCC2)cc1)c1cccc(S(=O)(=O)N2CCCCC2)c1	n	n	n	n	n
Cc1ccc(C)c(NC(=O)CSc2nc3c(c(=O)n2C)SC(C)C3)c1 (stereo unspecified)	66	n	n	n	n
Cc1ccccc1NC(=O)N1CCCC(c2nc(-c3ccc(C(C)C)cc3)no2)C1 (stereo unspecified)	69.6	n	-4.21	n	n
Cc1ccc(C(=O)NCC(=O)OCC(=O)c2c(N)n(C)c(=O)n(C)c2=O)s1	58.4	n	x	n	n
CCCCOC(=O)CCn1[nH]c(=O)c2ccccc2c1=O	92	n	n	84	n
COCCNC(=O)c1ccc(C)c(S(=O)(=O)Nc2ccc(C)cc2)c1	n	n	n	n	n
CC(C)n1c(SCC(=O)Nc2ccc3c(c2)OCO3)nc2c1c(=O)n(C)c(=O)n2C	55.2	n	n	n	n
CC(C)c1cc(C(N)=O)c(NC(=O)c2cccc(COc3ccc(Cl)cc3)c2)s1	71.9	n	x	74.0	n
CN1CCN(c2ccccc2NC(=O)COc2ccccc2)CC1	n	n	n	n	n
Cc1cc(NC(=O)COc2ccc(Cl)cc2Cl)n(-c2ccccc2)n1	n	n	n	71	n
CCOC(=O)C1=C(C)Nc2ncnn2C1c1cc(OC)ccc1OC (stereo unspecified)	n	n	n	n	n
CCCCN1C(=O)c2ccc(C(=O)NC3=NCCS3)cc2C1=O	71.6	n	n	n	n
Cc1ccc(OCC(O)CN2CCN(c3ccccc3)CC2)cc1 (stereo unspecified)	n	n	n	n	n
CCOC(=O)N1CCN(c2nc(-c3cccc(OC)c3)cc(C(F)(F)F)n2)CC1	n	n	n	n	n
CCOc1cccc(C(=O)Nc2ccc(N(CC)CC)cc2)c1	n	n	x	n	n
O=C(Nc1ccc2nc(C3CC3)n(Cc3ccc(F)cc3)c(=O)c2c1)c1ccco1	67	n	n	56	n
CC1CN(C(=O)c2ccc(COCC(F)(F)F)o2)CC(C)O1 (stereo unspecified)	n	n	n	n	n
COC(=O)[C@H](CCSC)NC(=O)Nc1ccc(C)cc1	n	n	n	60	n
Cn1c(=O)[nH]c(=O)c2c1nc(NCCCn1ccnc1)n2CCOc1ccccc1	98.1	n	n	98.7	n
COc1ccc2c(C)cc(SCc3c(C)noc3C)nc2c1	57	n	n	50	n
Cc1cc(C)c(C(=O)C2OC(=O)C(C)(C)C(=O)C2(C)C)c(C)c1 (stereo unspecified)	89.5	n	x	91.9	n
SMILES	CYP2C9 inhib	CYP2C19 activ	Cav3 T inh	CYP2C19 inh	CYP2C9 activ
CN(C)S(=O)(=O)Nc1ccc2c(c1)OCO2	n	n	n	76	n
Brc1cc(Br)c2nc(-c3cccs3)ccc2c1	n	n	n	n	n
CC(C)c1ccc(O)c(NC(=O)c2cccnc2)c1	n	n	n	70	n
CCCCn1c(SCC(=O)OC)nc2c1c(=O)n(C)c(=O)n2C	n	n	n	n	n
CCC(=O)N1CCc2cc(S(=O)(=O)NCCCN(CC)Cc3ccccc3)ccc21	n	n	n	n	n
COC(=O)c1ccc(NC(=O)c2sc3nc(-c4ccccc4)cn3c2C)cc1	n	n	x	n	n
O=C(O)Cn1cccc1C(=O)c1ccccc1	x	x	n	x	x
CCC(=O)Nc1ccccc1C(=O)OCC(=O)Nc1ccc(S(N)(=O)=O)cc1	n	n	n	n	n
C=CCSc1nnc(-c2c[nH]c3ccccc23)n1CC	n	n	n	79	n
